# In PubChem BioAssay AID1347426 (Functional Genomics Laboratory (NCATS/FGL), 2020):
# About 1,400 (4.5%) of roughly 31,000 sequences were called active. Only a selection was taken, and actives are over-represented in it overall. A number with no mark means an inactive call.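 The calls were made as follows: active = median seed-adjusted z-score above 1 or below -1; inactive = the rest.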
# Experiment: Novel Modifiers of Survival Motor Neuron (SMN) Protein: Gene Identification via Genome-wide siRNA Screen;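 also: luminescence tracks full-length SMN protein made from the SMN2 reporter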
# Settings: HEK293T SMN2-luciferase reporter, siRNA knockdown, 72 h; actives lie on both sides
# Outline: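 HEK293T cells stably carrying an SMN2 promoter/splicing cassette–luciferase reporter were reverse-transfected with 1 pmol siRNA per well (druggable-genome library, 3 siRNAs per gene) and grown 72 h at 37 °C. Luminescence, normalized to negative-control siRNA and log10-transformed, was scored as MAD.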
row,Sequence,median seed-adjusted z-score
1,GCAACGAUCACCUAAAUUATT against NOP2,1.15 (active)
2,GGAGAUAGCUUUGCCUAUATT against RBM15B,-0.183
3,GAUUGCAUAUUACAAACGATT against GIN1,-0.0585
4,CUGAGACCCUGUUGACUGATT against PGS1,1.36 (active)
5,CAUCGGCUAUGACAACAUUTT against PSTPIP2,0.0136
6,GAACUAAUCCUGUUCAACATT against ATXN3,0.04
7,CCCAUAUGAUUACCCAUUUTT against MYH2,-0.73
8,GGUCACGGAUUGCUUUUUATT against DUS1L,0.0698
9,GAUUUGGUUUCGUAACUUUTT against A2BP1,1.17 (active)
10,CCGUAAAGCUGCAUUAGAATT against CUGBP1,0.086
11,GCCUCUACAUCUAGUGAUATT against JMJD1C,0.0338
12,GGAUCACUCUAACAUCGGATT against PDE1C,0.157
13,GCAUUUACUCGCUCUUCAATT against KCNK12,1.04 (active)
14,CCUCGAUUCCAUUAUCAUUTT against RECQL4,0.475
15,AGAUGAAACUUCUACUGAATT against POLR2H,-2.74 (active)
16,GAUAUUUGCCUAUGCCUUUTT against ZMYND19,0.369
17,CACUAAUGGAUAUUGCCUATT against BMI1,0
18,AGUGGUCCCUUCACAGGAATT against GNRH2,1.13 (active)
19,GCGAAAACAUGGAUGUUCUTT against HERC2,0.98
20,GGGAUAAGCUGAUAAAGGATT against NDUFS5,-1.35 (active)
21,CGGGCAUUGCCACCAAAGATT against DUX5,-0.295
22,GGCACAUGGUUAACCUGGATT against GPX4,-1.18 (active)
23,CGACAAUGCGGUCAACCUUTT against CD28,-0.993

row,Sequence,median seed-adjusted z-score
1,AGACGAUCCGGGUAAAGUUTT against LSM7,-0.45
2,AUGUUUCAAUAGAUCCAGATT against LIMD2,0.418
3,GUGAAGAAGUUGCUUAUUATT against MAST1,-0.0897
4,CGAUUAGAAAUCAACAUGATT against MLKL,0
5,CUGUGAGAAUUGUUGCUCUTT against TRIP6,1.03 (active)
6,CAUUCAGCUUGUCACGUCATT against THOC4,-1.54 (active)
7,GACGAGACCUCUUCUCUCATT against ART1,0.0033
8,GACCGUUCACUGUACAACATT against FUT9,0.0444
9,CAGUUAUGUUCUACGCAGATT against KCND2,-0.245
10,UCUCAGAUCUCUUCCCAGATT against ROBO4,-0.431
11,GACUGAUGCUUUGACUGAATT against NPTX2,0.0558
12,CCUCGGAAGAGAUCACUAUTT against POU2F1,0.317
13,GGAUCGGAUGGAUAAGAAUTT against CTTN,-0.314
14,GUGGUGGGCUUAUCCUCUATT against NRXN3,0.897
15,CUAUGACUGGAUUAGCGUATT against BEST2,0.415
16,CGAACGAGCUAUCACAGAATT against TFB1M,0.172
17,GGAGUAAACCUCACUGACATT against TMPRSS5,1.25 (active)
18,GGCAUGAAGUGAAGGAUGATT against ZNF134,-0.0978
19,CUUAACCUGUGGAAUCGAATT against NIPA2,-0.103
20,ACAUCGUUGUGGUCAAGGUTT against ADAMTS15,0.765
21,CUACGAAUCUGUGAAUGAATT against ERH,-1.25 (active)
22,GGAGACCAACUGCAACUUUTT against ZACN,0.065
23,GAAUGUAUCAGCUACCGAUTT against HYAL4,-0.236

row,Sequence,median seed-adjusted z-score
1,ACUACCUUCUCAUCAAGGATT against CCL19,0.0364
2,CACUAAACGAGGAUUCCUATT against YWHAH,-0.125
3,GGAUGAAAAAUACCGGUGUTT against UGT8,0
4,CAGACAAAUUUUAACCACATT against SLC17A8,-0.332
5,CAUUGAAACUGAUAAACCATT against ARCN1,-1.25 (active)
6,CCACUGGAAUGGUACUUAUTT against UBR1,-0.775
7,AGCUGAAAAUUGAGAACAATT against TBX4,0.968
8,GCUGAGGAGUCAGUGCAUGTT against TNFRSF18,0.154
9,CAAUGGUACCUAUGACUAUTT against ALG3,-0.446
10,GCAUUGGAACGAUUCUAAATT against CTPS2,1.08 (active)
11,GGCUGCACAUAUACCUUAATT against RRN3,0.0382
12,GGGAGAAGGUGAGCAGUAUTT against ZYX,0.273
13,CCAGCAGCAUGGAAGUUGUTT against HSD3B7,-0.0819
14,CAGCAUACAUGUUUAGUGATT against TRPC6,-0.527
15,GAAGAACUCGAUCAGCUAATT against MYH4,-1.8 (active)
16,GGCUAUUACUCAGUACAGATT against TLN1,-0.0619
17,CGAUGACUCAGAAAAGCGATT against ARHGEF10,0.22
18,GAUCUGUGCUAUACUGACATT against EFTUD2,-1.25 (active)
19,AAAUCGCGACGACUAAAUATT against CCBE1,0.964
20,GUACGAGACCUGUUCCAGATT against UCK2,-1.51 (active)
21,CCUGCUUACCUGAUCAAAATT against SLC25A34,-0.256
22,CAAGAGGGUUUUUACCAUATT against SEC11C,0.508
23,AGGACCAAAUGUCAAUUUATT against IL1RN,0.283
